Here are results for 45 compounds from PubChem BioAssay AID1347416 (National Center for Advancing Translational Sciences (NCATS), 2020).

Each structure is given as a SMILES string. The whole screen tested about 4,100 compounds, of which about 1,600 (39%) were called active. Not shown: some 25% with an inconclusive outcome. Calls come from the whole dose curve; as a rule, active = well fitted inhibition curve with a large enough effect; inconclusive = small, poorly fitted or top-dose-only effect; inactive = no such curve, though single readings can be large or run the other way. Some of the results follow.
% is set by controls: 0 for no effect and ±100 for the full control effect; potency is the fitted concentration of half-maximal effect.

The test in a line: qHTS Validation assay for Inhibitors of Plasmodium falciparum Dd2 growth in vitro. Note: nearly all actives have a fitted effect of over 70% in size. Particulars: P. falciparum Dd2 in RBCs, SYBR Green growth, 72 h; series mostly up to 28.7 µM; activity change, negative = inhibition: at the top concentration. From the text: Malaria, a parasitic disease spread to humans through the bite of a Plasmodium infected Anopheles mosquito, continues to be a global health burden affecting millions of people, with an estimated 228 million cases and 405,000 deaths in 2018. Concerns about safety and limitations of current antimalarial treatments strongly emphasize the need to develop new therapeutic options. The scarce number of chemotypes and validated drug targets with efficacy against the liver stage, have hindered development of new antimalarials. To address this, a chemoprophylactic drug discovery effort was conducted through a combined phenotypic high-throughput asexual blood stage and liver stage screen, providing a robust foundation to identify liver-stage active lead chemotypes. Compounds were initially screened against Plasmodium falciparum Dd2 strain parasites using a in vitro SYBRGreen-1 based 72 hr proliferation assay to identify novel chemotypes to advance to liver stage assays. NIH/NCATS Early Translation Branch Assay Submitter (PI): Anton Simeonov Ph.D.
[…] Assay Protocol: PROTOCOL TABLE (as described by Inglese et al., 2007) SEQUENCE No. (e.g., 1, 2, 3, etc.); PARAMETER (e.g., Cells, Incubation, Reagent, etc.); VALUE; DESCRIPTION SEQUENCE, Parameter, Description 1; Reagent; 3 uL complete malaria growth medium, 1536 TC treated Black clear bottom plate 2; Controls; 23 nL positive control artesunate (300 nM final) to column 1; Neutral control DMSO to columns 2-4 3; Compound; 23 nL of compounds in dose response concentration (29 uM to 0.5 nM final) 4; Reagent; 5 uL malaria infected red blood cells (2.5% hematocrit final, 0.3% parasitemia 5; Time; 72 hours at 37C (5% O2, 5% CO2, 90% N2; 95% Rh) 6; Reagent; 2 uL lysis buffer/SYBRGreen-1, 25 sec shake immediately following dispense 7; Time; ~16 hours at 37C (5% O2, 5% CO2, 90% N2; 95% Rh) 8; Detector; EnVision (PerkinElmer) bottom read at 485/14nm excitation and 535/25 nm emission NOTES (numbers refer to sequence above): 1; Complete Malaria Growth Media: 1X RPMI-1640 w/L-glutamine, 5.5g/L Albumax II, 367 uM Hypoxanthine, 25 mM HEPES, 0.25% Sodium Bicarbonate, 35 uM Gentamicin sulfate 2; Controls were added using the Kalypsis Pintool (Wako USA) equipped with 1536 pinhead 3; Compounds were added in a 7-point, titration with a high final concentration of 29 uM by Pintool from seven inter-plate titrations of library plates and two DMSO control plates at the beginning and end (see Yasgar et al., 2008). 4; Red blood cells infected with Plasmodium falciparum Dd2 parasites were used. 6; Lysis buffer: 20 mM Tris-HCl, 10 mM EDTA, 0.16% Saponin, 1.6% Triton-X, 10X SYBR Green. REFERENCE: Inglese J, Shamu CE, Guy RK. 2007. Reporting data from high-throughput screening of small-molecule libraries. Nat Chem Biol. doi:10.1038/nchembio0807-438 Yasgar A, Shinn P, Jadhav A, Auld D, Michael S, Zheng W, Austin CP, Inglese J, Simeonov A. 2008. Compound Management for Quantitative High-Throughput Screening. J Lab Autom 13:79-89. doi:10.1016/j.jala.2007.12.004
Regarding `CC(=O)c1cccc(NS(=O)(=O)c2cc(-c3cnc(C4CC4)o3)ccc2C)c1`, the “activity change, negative = inhibition” value was 8.42% (inactive).

`Cc1noc(C)c1S(=O)(=O)N1CCc2nc3cc(-c4ccccc4)[nH]n3c(=O)c2C1`: the “activity change, negative = inhibition” value was 4.23% (inactive).

For `COc1nccnc1NC1CCN(C(=O)Cc2ccccc2)CC1`, the “activity change, negative = inhibition” value was 20.1% (inactive).

Consider `CCCCn1cc(S(=O)(=O)c2ccc(Cl)cc2)c(=O)c2cc(F)c(N3CCCCC3)cc21`, for which the Potency was 15 µM (active).

On to `O=C(O)CC1(CC(=O)N2CCN3C(=O)N(Cc4ccccc4)C(=O)[C@H]3C2)CCCC1`, for which the “activity change, negative = inhibition” value was -25.2% [at 43.1 µM] (inactive).

Regarding `COc1ccc(CNCC(O)(c2ccc(Cl)cc2)c2ccc(Cl)cc2)cc1`, the Potency was 1.5 µM (active).

With `CC(Oc1ccccc1)C(=O)NC1CCN(c2cc(C(F)(F)F)ncn2)CC1` (stereo not given), the “activity change, negative = inhibition” value was -10.9% (inactive).

On to `CNC(=O)[C@H]1C[C@H](Oc2ccccc2)CN1C(=O)CCc1nc2ccccc2[nH]1`, for which the “activity change, negative = inhibition” value was 4.06% (inactive).

With `Cc1ccc(-c2cn3c(n2)N(C(=O)c2sc(C)nc2C)CCC3)cc1`, the “activity change, negative = inhibition” value is 22.3% (inactive).

On to `Cc1ccc(NC(=O)c2ccc(NCCCN3CCC(C)CC3)c([N+](=O)[O-])c2)cc1F`, for which the Potency is 6.68 µM (active).

Regarding `Cc1ccc(-c2csc3nc[nH]c(=O)c23)c(C)c1`, the “activity change, negative = inhibition” value is 48.1% (inactive).

In the case of `COc1cnc(-c2ccccn2)nc1N(C)c1ccccc1`, the Potency is 5.96 µM (active).

For `O=C(c1ccco1)N1CCC(Oc2ccccc2-c2nc(-c3ccccc3)no2)C1` (stereo not given), the “activity change, negative = inhibition” value was 5.65% (inactive).

Regarding `O=C(NC1CCCC1)c1ccc(OC2CCN(CCCC(F)(F)F)CC2)c(Cl)c1`, the Potency was 9.44 µM (active).

For the compound `C=CCO[C@@H]1CCN2C(=O)c3cc(-c4cc(Cl)ccc4OC)ccc3NC(=O)[C@H]12`, the “activity change, negative = inhibition” value was -16.7% [at 43.1 µM] (inactive).

On to `CCN1CCN(c2ccc(Nc3ccnc4ccccc34)cc2)CC1`, for which the Potency is 1.06 µM (active).

For `CN1CCN(C(=O)C2(N(C)CCc3ccccc3)Cc3ccccc3C2)CC1`, the Potency was 2.66 µM (active).

As to `Cc1cc(C(=O)Nc2cc(C)n(Cc3ccc(Cl)cc3)n2)no1`, the “activity change, negative = inhibition” value is -24.4% (inactive).

In the case of `Oc1c(CN2CCCCC2)cc(COCc2ccccc2)c2cccnc12`, the Potency was 8.41 µM (active).

As for `CCc1noc(-c2ccn3c(CNC(=O)Cc4ccccc4OC)nnc3c2)n1`, the “activity change, negative = inhibition” value was 8.77% (inactive).

As for `Cc1nn(C)c(C)c1CCC(=O)N1CCC(Cc2noc(-c3ccc(F)cc3)n2)C1` (stereo not given), the “activity change, negative = inhibition” value is 0.419% (inactive).

As for `NCCc1cccc(CN2CCCC(COc3ccccc3F)C2)c1` (stereo not given), the Potency was 2.66 µM (active).

As for `Cn1cnc(C(=O)NCC(=O)N2CCCCCNC(=O)CC2c2ccccc2)c1` (stereo not given), the “activity change, negative = inhibition” value is 4.59% (inactive).

In the case of `COCCN1CC2(CCCN(Cc3cc(C(C)(C)C)n[nH]3)C2)CCC1=O` (stereo not given), the “activity change, negative = inhibition” value is 0% (inactive).

On to `Cc1ccc(C(=O)Nc2cccc(NC(=O)c3ccc(C)c([N+](=O)[O-])c3)n2)cc1[N+](=O)[O-]`, for which the Potency is 15 µM (active).

Consider `COC(=O)c1c(NC(=O)/C(C#N)=C/c2ccccc2)sc2c1C(C(=O)OC)CC2` (stereo not given), for which the “activity change, negative = inhibition” value is -16.9% (inactive).

On to `CCc1noc(-c2cn(C3CCN(C(=O)Cc4cccc(OC)c4)CC3)nn2)n1`, for which the “activity change, negative = inhibition” value was -1.95% (inactive).

On to `N#Cc1c2c(c(NCc3ccco3)n3c1nc1ccccc13)CCC2`, for which the Potency is 2.37 µM (active).

Turning to `CCCn1c(=N)c(C(=O)NCc2ccc3c(c2)OCO3)cc2c(=O)n3cccc(C)c3nc21`, the Potency was 10.6 µM (active).

In the case of `O=C(Nc1ccc2oc(-c3cccc(F)c3)nc2c1)c1ccc2ccccc2c1`, the “activity change, negative = inhibition” value was 39.4% (inactive).

For `Cc1cnc(CC2CCCN(S(=O)(=O)c3ccccc3)C2)n1CC1CC1` (stereo not given), the Potency was 6.68 µM (active).

As to `COc1cccc(NC(=O)N[C@H]2C[C@@H](c3nc(C)no3)N(C)C2)c1`, the Potency was 17.2 µM (active).

Consider `CCN(CC)CCn1c(=N)n(CC(=O)c2ccc(Br)s2)c2ccccc21`, for which the Potency is 5.31 µM (active).

Regarding `Cc1cc2nn(-c3ccc(F)cc3)nc2cc1N`, the “activity change, negative = inhibition” value is 2.12% (inactive).

Turning to `CCN(CC)CCNC(=O)c1ccc(NC(=O)c2ccc(S(=O)(=O)N3CCCCCC3)cc2)cc1`, the Potency is 8.41 µM (active).

Consider `Cc1ccc(C2Cn3nnc(-c4noc(-c5n[nH]c6c5CCCC6)n4)c3CO2)cc1` (stereo not given), for which the Potency was 13.3 µM (active).

Turning to `CC1(c2ccccc2)N(Cc2ccccc2F)C(=O)OC12CCN(Cc1cccc(O)c1)CC2` (stereo not given), the Potency was 6.68 µM (active).

As for `OCc1ccc(CN2CCCC(CCc3c(F)cccc3F)C2)o1` (stereo not given), the Potency is 4.22 µM (active).

In the case of `O=C(Nc1ccc(Nc2ccncc2)cc1)c1ccc(Nc2ccnc3ccc([N+](=O)[O-])cc23)cc1`, the Potency was 0.75 µM (active).

`COc1ccccc1NC(=O)c1nn(C)c2c1CS(=O)(=O)c1ccccc1-2`: the “activity change, negative = inhibition” value is 12.4% (inactive).

As for `CCNc1nc2c(c(=O)n(C)c(=O)n2C)n1Cc1ccc(F)cc1`, the “activity change, negative = inhibition” value was -8.15% (inactive).

Turning to `O=C(CCl)N(c1ccccc1)c1c[nH]c2ccccc12`, the Potency is 2.11 µM (active).

For `CC(C)N1C(=S)N(Cc2ccco2)C(=O)C1CC(=O)Nc1ccccc1` (stereo not given), the Potency was 1.68 µM (active).

In the case of `CCN(CC)CCC(c1ccc2c(c1)OCO2)c1c(O)cc(OC)cc1OC` (stereo not given), the Potency was 4.22 µM (active).

Take `c1ccc2c(c1)CNC1(CCN(Cc3cccc4ccccc34)CC1)CO2`: the Potency was 7.5 µM (active).
